TPT1 inhibitor = inhibitors of Candida albicans tRNA 2'-phosphotransferase TPT1 | actives 0.81% (n = 300,000) | inhibition, % at 5 µM | AID 1962 | recombinant caTPT1, FP RNA substrate dephosphorylation;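 active means inhibition above the mean of all tested compounds plus 3 SD, set per screening campaign, cut at about 24% in these data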;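 further: plate controls were DMSO alone for no effect and ferristatin control at 100 nM for full effect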
CRFR2-BP antag = antagonists of CRF-binding protein/CRF-R2 receptor complex; HEK293 CRF-R2/CRF-BP, CRF-induced calcium fluorescence; inhibition, % at 11.8 µM; actives 0.59% (n = 350,000);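 active means inhibition of the ligand-induced calcium signal above about 50% at the single tested concentration, limit read from the data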
CRFBP-R2 agonist = agonists of human CRF-binding protein/CRF-R2 receptor complex | activation, % at 13.2 µM | HEK293 CRF-R2/CRF-BP, calcium dye fluorescence (FLIPR); percent of saturating CRF peptide response | actives 0.46% (n = 350,000);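 active means activation of at least 50%, plus an integration ratio under a set limit after plate pattern correction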;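 further: plate controls were neutral control wells without compound for no effect and CRF at EC100 for full effect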
IDE inh = cellular human IDE inhibition; P14735; HEK cells, FAbetaB cleavage, fluorescence polarization; inhibition, % at 5.59 µM; actives 0.41% (n = 320,000); AID 434962;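 active means percent inhibition above the average of all tested compounds plus 3 SD, set per screening campaign, cut at about 16% in these data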;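 further: IDE supplied by intact live HEK cells; FP after avidin binding of uncleaved biotin substrate so inhibition keeps polarization high; 0% = DMSO wells and 100% = 60 µM reference IDE inhibitor Ii1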
Target sequence (P14735 whole entry, looked up): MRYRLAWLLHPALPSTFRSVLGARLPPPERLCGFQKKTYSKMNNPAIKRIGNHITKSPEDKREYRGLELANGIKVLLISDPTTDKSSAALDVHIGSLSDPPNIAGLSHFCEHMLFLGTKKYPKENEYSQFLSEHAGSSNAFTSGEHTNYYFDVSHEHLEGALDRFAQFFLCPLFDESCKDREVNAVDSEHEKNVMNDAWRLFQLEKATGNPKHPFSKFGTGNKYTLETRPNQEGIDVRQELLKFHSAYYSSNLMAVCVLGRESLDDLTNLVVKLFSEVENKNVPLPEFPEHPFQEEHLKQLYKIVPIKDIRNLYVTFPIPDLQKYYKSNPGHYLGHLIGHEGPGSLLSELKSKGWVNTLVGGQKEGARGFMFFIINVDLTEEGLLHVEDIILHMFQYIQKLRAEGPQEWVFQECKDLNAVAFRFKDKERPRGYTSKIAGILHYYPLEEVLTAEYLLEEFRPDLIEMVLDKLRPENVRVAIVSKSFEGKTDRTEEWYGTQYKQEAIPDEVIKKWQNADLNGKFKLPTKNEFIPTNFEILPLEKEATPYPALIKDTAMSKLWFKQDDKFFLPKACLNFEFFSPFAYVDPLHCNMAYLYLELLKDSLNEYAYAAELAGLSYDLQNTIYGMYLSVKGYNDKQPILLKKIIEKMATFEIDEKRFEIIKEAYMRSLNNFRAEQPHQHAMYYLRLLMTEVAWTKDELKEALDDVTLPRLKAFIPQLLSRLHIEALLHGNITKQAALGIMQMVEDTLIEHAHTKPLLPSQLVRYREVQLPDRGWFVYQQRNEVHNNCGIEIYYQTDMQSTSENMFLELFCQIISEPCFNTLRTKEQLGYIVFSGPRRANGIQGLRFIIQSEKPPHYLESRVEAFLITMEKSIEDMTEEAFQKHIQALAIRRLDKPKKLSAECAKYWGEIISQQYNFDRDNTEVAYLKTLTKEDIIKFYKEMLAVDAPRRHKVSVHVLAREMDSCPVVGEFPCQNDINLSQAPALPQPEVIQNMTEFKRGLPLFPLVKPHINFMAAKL
Myeloid diff 2 = promotes myeloid progenitor differentiation | ER-HoxA9 myeloid progenitors, lysozyme-GFP differentiation, flow cytometry | calls only at 10 µM | actives 1% (n = 360,000);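 active means normalized GFP-positive differentiation at or above the plate's own cutoff, the solvent-only control mean plus 3 SD; inconclusive means no clear call, values can overlap the other calls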;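 further: cells exposed to compound for four days before flow analysis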
IDE cell activ = activators of human insulin-degrading enzyme in cells; activation, % at 5.96 µM; HEK cells, FAbeta-B cleavage, fluorescence polarization; 0% vehicle, 100% cell-free pure enzyme wells; actives 0.073% (n = 340,000); P14735; AID 493087;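 active means activation above the mean of all tested compounds plus 3 SD, set per screening campaign, cut at about 17% in these data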
Starred values were filed as active, the others as inactive; i = inactive; ? = inconclusive; . = no result given; + = active, no number. In the library only some 2.6% were active in any assay of this set; here they are far more common.

SMILES	TPT1 inhibitor	CRFR2-BP antag	CRFBP-R2 agonist	IDE inh	Myeloid diff 2	IDE cell activ
CC(C)(C)OC(=O)N1CCN(c2ccc(CNC(=O)c3ccc(Cl)cc3)cc2)CC1	-0.6	50.1*	1.6	0.8	i	4.2
CC(=O)Nc1ccc(C(=O)COC(=O)C2CC2C)c(F)c1 (centres undefined)	.	7.7	-1.2	.	i	5.9
CCOC(=O)c1cn[nH]c1NC(=S)Nc1ccc(Cl)cc1	-2.1	94.4*	0.8	4.8	i	.
Cc1ccccc1/C=N/N1CCN(c2ccccc2)CC1	0.4	-13.3	-1.1	9.1	i	-2.2
Cc1ccc2nc(N3C(=O)C(O)=C(C(=O)c4ccc(C)o4)C3c3cccc(O)c3)sc2c1 (centres undefined)	8.3	95.8*	11.5	1.4	i	-1.2
Cc1cc(C)n2nc(C)c(Br)c2n1	-0.7	16.6	-2.6	2.8	i	2.8
CCOc1ncccc1C(=O)NC(C)CCc1ccccc1 (centres undefined)	.	7.9	1.3	.	+	0.5
Cc1ccc(-c2nn3c(-c4ccccc4)nnc3o2)cc1	.	-9.7	-2.4	.	i	.
Cc1ccc(NC(=O)CN(C)C(=O)COC(=O)c2ccc(Cl)cc2O)cc1	.	-2.5	1.8	2.5	i	2.3
CCOc1ccccc1-n1c(C)nc2cc(C(=O)O)ccc21	-2.3	70.2*	0.9	-5.3	i	3.1
O=C(Nc1cccc(-c2nn[nH]n2)c1)c1csc2c1CCCC2	-3.4	-2.9	-0.1	8.4	i	-2.4
Cc1ccc([C@@H]2C[C@H]3[C@@H](CN2S(=O)(=O)c2ccc(C)cc2)C(=O)C[C@@H](c2ccccc2)N3S(=O)(=O)c2ccc(C)cc2)cc1	.	4.3	6.0	.	i	.
CCC(=O)c1ccc(OCc2cn(CC(=O)c3ccc(O)cc3)nn2)cc1	.	-22.6	-1.3	.	i	-2.1
CC(=O)Nc1cccc(N/C(N)=N/c2nc(C)cc(C)n2)c1	0.2	12.6	-1.3	2.0	i	4.4
Cc1ccc(S(=O)(=O)c2nnn3c2nc(NC2CCN(Cc4ccccc4)CC2)c2ccccc23)cc1C	1.9	-10.6	-0.2	2.9	?	4.5
CCOC(=O)c1cc2c(c(-c3ccccc3)n1)[C@H](CCO)N(S(=O)(=O)C(C)(C)C)C2	.	9.1	-4.3	.	i	-1.2
Cc1ccc2sc(N(CCCN(C)C)C(=O)c3ccc(Br)s3)nc2c1C	-2.1	-19.6	4.8	2.0	i	17.9*
COc1ccc(CCNc2nc(N3CCCCC3)nc(N3CCCCC3)n2)cc1OC	-2.7	74.0*	0.2	-3.0	i	-7.2
Nc1nc(-c2ccc3c(c2)OCCO3)cs1	-2.2	76.4*	6.4	4.6	i	0.3
CCOC(=O)c1c(NC(=S)Nc2ccccc2)sc2c1CCCCC2	0.9	-14.4	0.4	1.1	i	-0.4
COc1ccccc1Cn1c(=S)[nH]c2cc(C(=O)N3CCC(C(N)=O)CC3)ccc2c1=O	0.2	3.6	-0.8	-1.4	+	3.4
COc1ccc(NC(=O)c2cc(C(=O)Nc3ccc(OC)cc3OC)cc([N+](=O)[O-])c2)c(OC)c1	1.9	50.5*	7.3	-9.4	i	0.1
COc1ccc(SCc2noc(C(=O)NC(C)C)c2C(=O)O)cc1	-6.4	-15.7	-2.3	5.1	i	4.0
CCOC(=O)C1=C(CNCc2ccc(F)cc2)NC(=O)NC1c1cccc([N+](=O)[O-])c1 (centres undefined)	-2.4	-28.1	3.9	-3.2	i	-2.6
CN(Cc1cn(-c2ccccc2)nc1-c1cc2ccccc2o1)C(=O)CCC(=O)O	5.1	-5.2	0.6	3.3	i	-2.5
SMILES	TPT1 inhibitor	CRFR2-BP antag	CRFBP-R2 agonist	IDE inh	Myeloid diff 2	IDE cell activ
CC(=O)c1c(C)n(C)c2ccc(OC(=O)c3ccco3)cc12	1.1	-7.2	0.3	-0.2	+	6.6
COc1cccc(N2CCN(S(=O)(=O)c3c(C)[nH]c(C)c3C(=O)N3CCCC3)CC2)c1	1.3	120.0*	1.8	-4.8	i	-2.2
CCC(C)NS(=O)(=O)c1ccc(OCC(=O)NCc2ccccn2)cc1 (centres undefined)	-0.9	51.4*	14.0	5.1	i	3.8
O=C(Cc1ccc(-n2cccc2)cc1)N1CCN(c2ccccc2F)CC1	-3.8	52.9*	-4.1	12.3	i	-1.1
CN(C(=O)c1ccc(NC(=O)Cc2cccc(NC(=O)C3CCN(C(=O)C4CCCC4)CC3)c2)cc1)C1CC1	.	1.2	-1.7	.	i	1.0
C#CCSc1n[nH]c(-c2ccco2)n1	1.5	15.0	-1.1	1.5	+	1.9
CCc1cccc(CC)c1N1C(=O)COCC1=O	.	-8.8	0.2	.	i	.
COc1ccc(CC(=O)N/N=C(\C)c2ccc(Br)s2)cc1	3.8	82.8*	-0.9	3.4	i	3.0
Cc1c(C(=O)Nc2c(F)cccc2F)sc2ncn(CC(=O)N3CCCCC3)c(=O)c12	4.2	78.1*	-0.8	5.7	i	2.2
O=C(CCC(=O)c1ccc(F)cc1)Nc1cccc(Br)c1	-1.9	-10.3	-2.0	2.7	i	5.4
CN(C)S(=O)(=O)c1cccc(NC(=O)COC(=O)c2ccc3ccccc3n2)c1	.	-16.9	-0.2	3.4	i	4.0
Cc1ccnc(NC(=O)c2cccc(S(=O)(=O)N3CCCC3)c2)c1	1.6	73.4*	-0.6	-1.6	i	6.1
Cc1nnc(SCC(=O)Nc2ccc([N+](=O)[O-])cc2)n1CC1CCCO1 (centres undefined)	-2.0	13.7	-2.2	9.2	i	-0.6
CCc1ccc(C2=CC(c3cc(Br)ccc3F)n3ncnc3N2)cc1 (centres undefined)	-7.5	-10.2	53.6*	7.0	+	2.2
Cc1nn(-c2cccc([N+](=O)[O-])c2)c(N)c1-c1ccccc1	-2.8	56.5*	0.1	3.9	i	5.9
C(=C\n1nnc2ccccc21)/c1ccc[nH]1	15.9	-7.5	1.5	-4.2	i	-0.8
O=S(=O)(NCC1CC1)c1cccc(S(=O)(=O)N2CCCC2)c1	-1.2	-27.3	-0.5	1.8	+	0.1
C#CCOCCOCCOCCNc1nc(N2CCN(C(=O)CCCCCCCCCCNC(=O)[C@H](CCCCN)n3cc(C)nn3)CC2)nc(N2CCN(C(=O)CCCCCCCCCCNC(=O)[C@@H]([C@H](C)CC)n3cc(CCCCCN)nn3)CC2)n1	-2.8	.	.	3.7	i	39.2*
COc1ccc(C(=O)Oc2ccc3oc(=O)sc3c2)cc1	0.1	22.1	-0.2	12.0	i	-10.1
Cc1ccc(S(=O)(=O)N2CCN(C(=O)COc3ccc(C)nc3[N+](=O)[O-])CC2)c(C)c1	-1.4	77.8*	-1.3	-0.8	i	4.3
COc1ccc(CN=CC2=C(O)CNC2=O)cc1	-1.2	-0.1	2.6	-0.9	i	-11.2
CCCCn1c2nc3ccccc3nc2c2c(=O)n(CCC)cnc21	-4.5	0.0	1.5	2.1	i	6.0

Bioassay records deposited in PubChem by several laboratories.
